IL1B secr inh = qHTS for Inhibitors of Inflammasome Signaling: IL-1-beta AlphaLISA Primary Screen | hit rate 4.7% among 360,000 | activity change, % at 57.5 µM | THP-1 LPS/ATP IL-1B secretion, AlphaLISA, 16 h; hits give low values; in the data active means activity change below about -50%; inconclusive means mostly about -30% to -49%; further: on the % scale 0 is the no-effect control and ±100 the full control effect
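THP-1 cells pretreated 1 hr with compounds (up to 57.5 uM final), then stimulated with LPS (250 ng/mL final) plus ATP (1.25 mM final); secreted IL-1B measured by AlphaLISA after 16 hr, decreased signal indicating inhibition.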
ATXN2 expr inh = Primary qHTS for Inhibitors of ATXN expression; Potency, µM (doses to about 57 µM), inactives show top-dose activity change, negative = inhibition, most hits filed as inhibitors; AID 1745845, 2022; hit rate 0.72% among 360,000; HEK-293 ATXN2-luciferase reporter, luminescence, 24 h; further: potency means the concentration at half of the fitted maximal effect; on the % scale 0 is the no-effect control and ±100 the full control effect; nearly all actives have a fitted effect of over 55% in size
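ATXN2-luciferase reporter cells (luciferase flanked by upstream and downstream ATXN2 gene portions) were treated 24 h at 37 °C with compounds at up to 57 uM. SteadyGlo luminescence gave expression; GF-AFC fluorescence gave viability.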
HepG2 viability = qHTS for Inhibitors of TGF-b: Cytotox Counterscreen; HepG2 CAGA-GFP viability, ATP luminescence, 18 h; Potency, µM (doses to about 46.1 µM), without a hit: at the highest dose activity change, negative = cytotoxicity, hits mostly cytotoxic; hit rate 0.76% among 410,000; further: potency means the concentration at half of the fitted maximal effect
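HepG2 CAGA-GFP cells (1000/well, DMEM with 1% FBS) received compound, then TGF-beta at 500 pg/mL final, and were incubated 18 hours at 37 degrees C. Viability was read by CellTiter-Glo luminescence. Media-only wells were set as complete cell-killing and DMSO as no toxicity.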
TGFb inhibitor = qHTS for Inhibitors of TGF-b; HepG2 CAGA-GFP TGF-b/SMAD3 reporter, GFP fluorescence, 18 h; TGF-beta stimulated, 500 pg/mL final; Potency, µM (doses to about 46.1 µM), for inactives: top-dose activity, negative = inhibition, usual class: inhibitors; hit rate 1.2% among 410,000; further: potency means the concentration at half of the fitted maximal effect; on the % scale 0 is the no-effect control and ±100 the full control effect; nearly all actives have a fitted effect of over 65% in size
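HEPG2 CAGA-GFP, 1000 cells/well; 2 h settle, 37 C; cpd via pin tool; TGF-b 500 pg/mL final; 18 h, 37 C; GFP imaging ex488/em500-530; %Activity normalised to -TGF-b and +DMSO controls; CRC fit, curve class.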
S2 tox = Viability Counterscreen for Primary qHTS for Inhibitors of ATXN expression | hit rate 0.49% among 400,000 | Potency, µM (doses to about 56.7 µM), usual class: cytotoxic | S2 cells (HEK-293 line with an ATXN2-luciferase reporter) viability, CellTiter-Fluor protease fluorescence, 24 h; further: potency means the concentration at half of the fitted maximal effect; nearly all actives have a fitted effect of over 40% in size
Starred values were filed as active, the others as inactive; i = inactive; ? = inconclusive; . = no result shown; ! = not confirmed by another sample. Compounds with a hit are over-represented: about 5.7% of the library has one in this group of screens. Unless noted, the call rests on the fitted dose curve; in most records, active means well fitted curve in the direction sought with a large enough effect; inconclusive means small, poorly fitted or top-dose-only effect, or another doubt; inactive means no such curve, though single readings can be large; an effect the other way counts as inactive or inconclusive.

SMILES | IL1B secr inh | ATXN2 expr inh | HepG2 viability | TGFb inhibitor | S2 tox
Fc1ccc(CNCCc2c[nH]c3ccccc23)cc1 | -81* | ? | -41% | -6% | i
COC(=O)C1=C(c2ccc(Cl)c(C(F)(F)F)c2)C[C@@H]2CC[C@H]1N2C(=O)NCCNC(C)=O | 16 | 2% | 1% | 8% | i
Cc1ccc(C(c2nnnn2Cc2ccccc2)N2CC=C(c3ccc(F)cc3)CC2)cc1 (configuration not stated) | -54* | 6% | -6% | 0% | i
CCc1ccc(N2C(=O)NC(=O)/C(=C/c3cccn3CCOc3ccc(C)cc3)C2=O)cc1 | -16 | 7% | 7% | 8% | ?
O=C1NC(=O)C(Cc2ccccc2)(Cc2ccccc2)C(=O)N1Cc1ccccc1 | -54* | -14% | -53% | ? | i
Cc1cc(/C=C/c2ccnc3ccccc23)ccc1N(CCCl)CCCl | . | . | -22% | -9% | .
CCOC(=O)[C@]12Cc3ccccc3[C@H]1N(Cc1ccccc1)C(=O)c1ccccc12 | -7 | ? | -30% | -26% | ?
N#CC(C#N)=Cc1ccc(N2CCOCC2)cc1 | 29 | -14% | -6% | -10% | i
c1ccc2c(c1)CSc1ccccc1C2C1=NCCN1 (configuration not stated) | 9 | -17% | 8% | 3% | ?
COC(=O)C1=C(c2ccc(Cl)c(C(F)(F)F)c2)C[C@@H]2CC[C@H]1N2C(=O)NCCOc1ccccc1Cl | -82* | ? | -26% | ? | ?
NC(CCc1ccccc1)c1csc(NC(=O)Nc2ccccc2Oc2ccccc2)n1 (configuration not stated) | -79* | ? | 10µM* | ? | ?
O=C(NCCOCCn1c(=O)oc2ccccc21)Nc1ccc(F)cc1F | . | -26% | -25% | ? | i
C[C@]12CC[C@H](O)CC1=CCC1C2CC[C@]2(C)C(=O)[C@H](Br)CC12 (some centres not stated) | -106* | -14% | 0% | ? | ?
Cc1ccc(S(=O)(=O)N(C)C[C@H]2Oc3c(NC(=O)Nc4cccc5ccccc45)cccc3C(=O)N([C@@H](C)CO)C[C@@H]2C)cc1 | ? | ? | -4% | ? | ?
CN(C(=O)COC(=O)c1cn(C)c2ccccc12)C1CCCCC1 | -50* | 7% | -15% | -18% | i
Cc1ccc(C(=O)COC(=O)c2cccc(NC(=O)c3ccc(Br)cc3)c2)cc1 | . | 10% | -17% | 2% | ?
CN(C)c1ccc(/C=C/C=C/c2sc3ccccc3[n+]2C)cc1 | -90* | ? | -20% | 8.9µM* | ?
COc1cc2nc(N3CCCN(C)CC3)nc(N(C)C3CCN(C)CC3)c2cc1OC | . | . | -57% | ? | .
CCCCCCCCCCCCCCCC[n+]1ccccc1 | -92*! | 32µM*! | 20µM*! | 16µM* | 20µM*
O=C1OC(CCN2CCCCC2)OC1(c1ccccc1)c1ccccc1 (configuration not stated) | . | -4% | . | . | i
CCC(C)C(C)(COC(N)=O)COC(N)=O (configuration not stated) | . | 2% | . | . | i
O=C1NC(=O)N(Cc2ccco2)C(=O)/C1=C/c1ccc(-c2cccc([N+](=O)[O-])c2)o1 | ? | ? | -10% | -15% | ?
Cc1ccc(Cl)cc1N1CCN(C(=O)c2cn(CC(C)C)c(=O)c3c2c2ccccc2n3C)CC1 | . | ? | 1% | 0% | ?
COc1ccc(C=C(C(=O)O)c2ccc(OC)cc2)cc1 | -1 | 17% | -3% | -6% | ?
CC12CC(=O)C3C(CCC4CC(=O)C=CC43C)C1CCC2=O (configuration not stated) | -93* | -3% | 0% | 23% | ?
SMILES | IL1B secr inh | ATXN2 expr inh | HepG2 viability | TGFb inhibitor | S2 tox
Cc1ccc2oc(=O)n(CCNC(=O)Nc3ccc(C)c(F)c3)c2c1 | . | . | -35% | 0% | .
COC(=O)C(Cc1ccc(N(CCCl)CCCl)cc1)N=Cc1ccccc1O (configuration not stated) | -97* | 3.2µM* | -52% | ? | 11µM*
O=P1(Oc2ccccc2)CC=CC(COCc2ccccc2)O1 (configuration not stated) | . | . | 7% | -20% | .
O[C@H]1CCCC[C@H]1N1CCC(c2ccccc2)CC1 | . | . | . | . | i
Cc1ccccc1CN1Cc2cnnn2-c2ccccc2C1C#N (configuration not stated) | -102* | ? | -85% | ? | .
c1ccc2c(c1)[IH]c1ccccc1-2 | -94* | 7.9µM* | -47% | 4.5µM* | ?
